# Source: PubChem BioAssay (The Scripps Research Institute Molecular Screening Center)
# Sampled rows, rich in hits. Any-hit rate of the full collection: about 3.2%.
# rCAG binder: binds r(CAG) RNA repeats | r(CAG) RNA repeat, TO-PRO-1 dye displacement fluorescence | inhibition, % at 3 µM | 370,000 compounds, 1.3% hits | AID 651821;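 active = inhibition above the plate cutoff, the mean of all test compounds on that plate plus 3 SD, cut at about 35% in these data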;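 note: higher means more dye released from RNA so lower well fluorescence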
# sPLA2-III inh: Inhibits HGIII-sPLA2 liposome hydrolysis, primary screen. QFRET BODIPY PC-A2 liposome hydrolysis, fluorescence. Q9NZ20. inhibition, % at 12.2 µM. 370,000 compounds, 0.56% hits;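 active = inhibition above mean plus 3 SD of compounds lying within the high and low control bounds, cut at about 19% in these data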
# Target sequence (Q9NZ20 whole entry, looked up): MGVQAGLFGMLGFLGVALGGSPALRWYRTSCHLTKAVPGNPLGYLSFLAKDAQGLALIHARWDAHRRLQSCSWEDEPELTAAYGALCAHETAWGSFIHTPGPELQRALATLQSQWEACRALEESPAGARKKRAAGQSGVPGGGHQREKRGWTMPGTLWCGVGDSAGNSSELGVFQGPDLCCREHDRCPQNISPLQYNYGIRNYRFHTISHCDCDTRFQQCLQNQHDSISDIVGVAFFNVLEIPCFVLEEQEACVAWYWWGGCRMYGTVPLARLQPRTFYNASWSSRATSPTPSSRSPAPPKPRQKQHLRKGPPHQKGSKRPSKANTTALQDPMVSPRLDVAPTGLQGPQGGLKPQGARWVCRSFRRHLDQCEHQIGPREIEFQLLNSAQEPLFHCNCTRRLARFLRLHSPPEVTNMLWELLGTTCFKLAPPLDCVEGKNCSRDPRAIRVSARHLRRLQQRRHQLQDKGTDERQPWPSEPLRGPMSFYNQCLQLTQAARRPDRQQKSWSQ
# MsrA inhibitor: inhibitors of bovine MsrA; AID 651718; purified bovine MsrA, absorbance read-out; 360,000 compounds, 0.75% hits; inhibition, % at 15.5 µM; in the data active = inhibition above about 4.5%
# PG9 Ab binder: binds the HIV-1 gp120 antibody PG9. TR-FRET gp120-PG9 antibody binding. inhibition, % at 6.7 µM. 360,000 compounds, 0.43% hits; in the data active = inhibition above about 8.5%
# bovine MsrA act: bovine methionine sulfoxide reductase A activation; activation, % at 10.6 µM; purified bovine MsrA, absorbance read-out; 360,000 compounds, 0.3% hits; AID 602163; in the data active = activation above about 7.5%
# PG9 binder conf: PG9 antibody binding, confirmed | shares compounds with PG9 Ab binder | TR-FRET PG9 antibody binding, biochemical | inhibition, % at 6.7 µM | 1,500 compounds, 90% hits | AID 651571; in the data active = inhibition above about 9%
# PGV04 counter: counter-screen for PG9 binders: binding control antibody PGV04 | shares compounds with PG9 Ab binder | 1,500 compounds, 95% hits | TR-FRET PGV04 antibody-gp120 binding, biochemical | AID 651604 | inhibition, % at 6.7 µM; in the data active = inhibition above about 9.5%
# PG9 binder DR: small molecules binding HIV-1 gp120 antibody PG9 | shares compounds with PG9 Ab binder | TR-FRET PG9 antibody-gp120 binding inhibition | IC50, µM | 95 tested, under 10 active; in the data active = IC50 below about 10 µM
# PGV04 binding DR: counter-screen for PG9 binders: binding to control antibody PGV04. TR-FRET binding to control antibody PGV04. IC50, µM. shares compounds with PG9 Ab binder. 95 compounds, 20% hits. AID 651937
# PG126 binding DR: counter-screen for PG9 binders: binding to control antibody PG126; 95 compounds, 20% hits; IC50, µM; AID 651939; shares compounds with PG9 Ab binder; TR-FRET binding to antibody PG126, counterscreen
# Numbers stand for hits; - = inactive; . = no result given. Cut-off read from the data, not from the text of the source, unless noted: active = IC50 below about 9 µM; inactive = the rest.
SMILES,rCAG binder,sPLA2-III inh,MsrA inhibitor,PG9 Ab binder,bovine MsrA act,PG9 binder conf,PGV04 counter,others
O=C(NCCc1ccccc1)OCc1cn(Cc2ccc(Cl)cc2)nn1,-,-,.,.,.,.,.,
C[C@H]1[C@@H](OC(=O)NCCc2c[nH]c3ccccc23)CC[C@@]23CCCN2C(=O)CCC[C@@H]13,.,-,.,.,.,.,.,
CC(=O)c1ccc(N2CCN(S(=O)(=O)c3ccc4c(c3)NC(=O)CO4)CC2)cc1,-,-,-,22.1,-,28.4,39.0,
Cc1ccc(C2C(C(=O)c3cc4ccccc4o3)=C(O)C(=O)N2CCN2CCOCC2)cc1 (centres undefined),-,-,-,10.3,-,26.6,35.2,
N#Cc1c(N)nc(SCC(=O)NC2CCCCC2)c(C#N)c1-c1ccc(Cl)cc1,-,-,-,18,-,26,29,
COc1cc(NS(=O)(=O)c2ccc(NC(=S)NC(=O)c3ccc(F)cc3)cc2)nc(OC)n1,-,-,-,-,-,.,.,
O=C(NC1CCCC1)C1C2C=CC3(CN(Cc4cccs4)C(=O)C13)O2 (centres undefined),-,-,-,28.8,-,-,-,
O=C(Nc1nnc([C@@H]2C[C@H](O)[C@@H](CO)O2)s1)c1ccc(Oc2ccccc2)cc1,-,-,-,-,-,.,.,
Cc1ccc(N2NC(=O)/C(=C/c3ccc(-c4ccc(Cl)c(C(=O)O)c4)o3)C2=O)cc1C,-,-,-,-,-,.,.,
O=c1c2ccc(Cl)cc2[nH]c(=S)n1Cc1cccnc1,-,-,-,14,-,12,14,
Cc1ccccc1N1CCN(C(=O)COc2cc(=O)n(C)c3ccccc23)CC1,-,-,.,.,.,.,.,
Cc1ccc(-c2nn(-c3ccccc3)cc2C(=O)OCC(=O)Nc2ncc(Cl)cc2Cl)cc1,-,-,-,20.0,-,12.2,26.6,
COc1ccc(Cc2n[nH]c(=S)o2)cc1,-,-,-,-,-,.,.,
CCOC(=O)[C@@]12CN(C(=O)OC(C)(C)C)CC=C1N(Cc1ccc(OC)cc1)C(=O)[C@H]2CC(=O)NCCc1ccccc1OC,-,-,.,.,.,.,.,
CCCOc1ccc(C(=O)N2CCC(Oc3cccnc3)CC2)cc1,-,-,.,.,.,.,.,
COc1ccc(-c2csc(NC(=O)c3ccc(N4C(=O)CCC4=O)cc3)n2)cc1,-,-,-,29.0,-,28.3,50.0,
Cc1ccc(-c2nc3ccccc3c(=O)n2NC(=O)COc2ccccc2)cc1,-,-,-,-,-,.,.,
O=S(=O)(c1ccccc1)N1CCN(S(=O)(=O)c2ccc3c(c2)OCCO3)CC1,.,-,.,.,.,.,.,
CCOc1ccc(NC(=O)C2CCCN(S(=O)(=O)c3ccc4[nH]c(=O)ccc4c3)C2)cc1 (centres undefined),-,-,-,11,-,38,63,
Cc1nc2ccc3nc(NC(=O)c4ccc5c(c4)OCCO5)sc3c2s1,-,-,-,35.4,-,27.0,56.1,
C[C@@H]1[C@@H](O)C[C@]2(C[C@@H](O)c3ccccc3O2)O[C@H]1c1ccccc1,-,-,.,.,.,.,.,
CCc1nc(N)c(C#N)c(-c2cccc3ccccc23)c1C,-,-,-,14.6,-,21.1,29.4,
Cc1ccc(F)cc1C(=O)N(Cc1ccccn1)CC1CCCO1 (centres undefined),-,-,.,.,.,.,.,
COC(=O)c1ccc(CN(c2ccccn2)S(=O)(=O)c2ccccc2)cc1,-,-,-,-,-,.,.,
Fc1cccc2sc(Nc3nc4ccccc4s3)nc12,-,-,-,14.0,-,12.9,28.8,
Cc1cc(NC(=O)CSc2nc(-c3ccccc3)c(C#N)c(=O)[nH]2)no1,-,-,-,17.8,-,28.2,34.8,
COc1ccc(S(=O)(=O)N2CCN(C(=O)CCSc3ccccc3)CC2)cc1,-,-,-,-,-,.,.,
CCOC(=O)CNC(=S)N(CCCN1CCN(C)CC1)Cc1cccs1,-,-,-,13,-,-,9.8,
CCN(CC(=O)Nc1ccc(NC(C)=O)cc1)C(=O)CSc1ncnc2sc(C)c(C)c12,-,-,-,11.3,-,-,24.4,
COc1ccc2nc(-c3ccccc3)[nH]c(=O)c2c1,-,-,-,53.6,-,67.9,76.5,
